Screens deposited in PubChem BioAssay by several laboratories.
The list is not random: actives were taken first. Their share in the collection is about 2.9%.
RAM network inh – inhibitors of the yeast RAM network, primary screen, dse1pr::URA3 reporter, 5-FOA selection | S. cerevisiae dse1pr::URA3 reporter, 5-FOA growth OD615, 2 d; analog-sensitive cbk1-as2 kinase mutant strain | inhibition, % at 50 µM | 190,000 tested, 1.8% active;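 active = inhibition above a set limit, 3 SD over mean compound inhibition, cut at about 8.4% in these data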;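 note: inhibition rescues growth on 5-FOA so higher OD means more RAM inhibition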
EP2 mod – EP2 receptor modulators, cAMP readout, primary screen, cell-based, HTRF cAMP, PGE2 stimulation; Prostaglandin E2 receptor EP2 subtype (Homo sapiens), P43116; EP2-expressing cells, cAMP HTRF FRET, PGE2 co-stimulation; induction, % at 25 µM; 260,000 tested, 0.83% active; AID 940, 2007;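 active = compounds whose cAMP rise, as percent of the full-agonist control response, exceeds 60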;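 note: rat C6 glioma line stably carrying human EP2 under a CMV promoter; the protocol text gives 20 µM as final concentration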
Rev-erbA mod – modulators of Rev-erb alpha DNA binding, primary screen, biochemical, FITC-DNA, fluorescence polarization, uHTS; Nuclear receptor subfamily 1 group D member 1 (Homo sapiens), P20393; Rev-erbα–FITC-DNA binding, 90 min; activity, % at 10 µM; 370,000 tested, 0.79% active; AID 1259318, 2017;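 active = activity above about 14%, limit read from the data; passing the limit was not always enough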
Target sequence (P20393 whole entry, looked up): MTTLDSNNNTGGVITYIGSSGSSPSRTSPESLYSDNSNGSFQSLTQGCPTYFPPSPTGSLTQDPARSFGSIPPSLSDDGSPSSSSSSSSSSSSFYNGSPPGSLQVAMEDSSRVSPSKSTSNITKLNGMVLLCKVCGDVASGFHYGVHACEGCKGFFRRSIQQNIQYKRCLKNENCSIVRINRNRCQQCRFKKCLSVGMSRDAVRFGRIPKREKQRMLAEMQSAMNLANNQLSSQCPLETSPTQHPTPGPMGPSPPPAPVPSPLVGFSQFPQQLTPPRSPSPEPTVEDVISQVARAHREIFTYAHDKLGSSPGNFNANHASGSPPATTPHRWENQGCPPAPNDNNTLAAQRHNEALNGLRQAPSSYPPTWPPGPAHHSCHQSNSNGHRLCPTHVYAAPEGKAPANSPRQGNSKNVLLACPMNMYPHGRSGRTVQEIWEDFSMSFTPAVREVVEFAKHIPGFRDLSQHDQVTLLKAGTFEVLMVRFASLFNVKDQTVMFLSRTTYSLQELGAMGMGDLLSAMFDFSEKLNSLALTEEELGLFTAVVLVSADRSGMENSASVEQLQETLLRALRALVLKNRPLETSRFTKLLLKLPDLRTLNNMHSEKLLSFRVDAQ
PG9 binder – binders of HIV-1 gp120 antibody PG9, primary screen, biochemical, TR-FRET; 360,000 tested, 0.43% active; inhibition, % at 6.7 µM; HIV-1 gp120 / PG9 antibody interaction; TR-FRET gp120-PG9 antibody binding; in the data active = inhibition above about 8.5%
SKN-1 inh – suppressors of acrylamide-induced Pgst-4::GFP reporter in worms, primary screen, SKN-1 inhibitor project, whole organism, uHTS, GFP/RFP fluorescence ratio, strain VP596; C. elegans VP596 Pgst-4::GFP/RFP ratio, 24 h; inhibition, % at 21.8 µM; 360,000 tested, 0.49% active; AID 624304, 2012;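 active = interference check ratio from 0.5 to 1.5 plus GFP to RFP signal ratio inhibition reaching or exceeding a fixed threshold, cut at about 30% in these data, passing the limit was not always enough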
EP2 antag – human EP2 receptor antagonists, primary screen, TR-FRET cAMP, C6 glioma cells | Prostaglandin E2 receptor EP2 subtype (Homo sapiens), P43116 | C6 glioma cells expressing human EP2; cells stimulated with saturating PGE2 | inhibition, % at 25 µM | 260,000 tested, 0.52% active | AID 1422, 2008;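 active = percent inhibition above 40 after rounding to a whole number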;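 note: rat C6 glioma host cells with rolipram phosphodiesterase inhibitor present; the protocol text gives 20 µM as final concentration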
Hits are given with their value.

Results for O=C(c1n[nH]c2c1CCCC2)N1CCc2c(nc(N3CCCCC3)[nH]c2=O)C1 ?
EP2 mod: inactive

Results for CC(c1ccccc1)N(CC(=O)NC1CCCCC1)S(=O)(=O)c1cccc(C(F)(F)F)c1 (configuration not stated) ?
RAM network inh: inactive; EP2 mod: inactive; Rev-erbA mod: inactive; PG9 binder: inactive; SKN-1 inh: inactive; EP2 antag: inactive

What do the screens show for `CCN(CC)C(=O)c1ccc(Cl)c(S(=O)(=O)N2CCOCC2)c1`?
EP2 mod: inactive; EP2 antag: inactive

What do the screens show for `CN1CCN(CCc2cn3ncc(C#N)c3nc2-c2ccc(F)cc2)CC1`?
RAM network inh: 11.3; EP2 mod: inactive; Rev-erbA mod: inactive; PG9 binder: inactive; SKN-1 inh: inactive; EP2 antag: inactive

Results for Cc1ccc2c(c1)C(=O)CC1(CCN(CC(=O)c3ccc4c(c3)OCCO4)CC1)O2 ?
EP2 mod: inactive; EP2 antag: inactive

How did c1ccc(-c2cnc(-c3ccccn3)nn2)cc1 do in these assays?
Rev-erbA mod: inactive; PG9 binder: inactive; SKN-1 inh: inactive; EP2 antag: inactive

What do the screens show for `O=S(=O)(c1ccc(F)c2ccccc12)N1CCCCC1`?
RAM network inh: 8.9; EP2 mod: inactive; Rev-erbA mod: inactive; PG9 binder: inactive; SKN-1 inh: inactive; EP2 antag: inactive

How did COC(=O)c1ccc(S(=O)(=O)N(Cc2ccco2)Cc2cc3ccc(C)cc3[nH]c2=O)cc1 do in these assays?
EP2 mod: inactive; EP2 antag: inactive

What do the screens show for `N#Cc1cc2ccccc2nc1SCC(=O)Nc1ccccc1`?
EP2 mod: inactive; EP2 antag: inactive

Results for O=C(c1ccccc1)c1ccccc1N1C(=O)C=CC1=O ?
EP2 mod: inactive; Rev-erbA mod: inactive; PG9 binder: inactive; SKN-1 inh: inactive; EP2 antag: 45

Results for Cn1ncc(Cl)c1C(=O)Nc1cccc(Cl)c1 ?
RAM network inh: inactive; EP2 mod: inactive; Rev-erbA mod: inactive; PG9 binder: inactive; SKN-1 inh: inactive; EP2 antag: inactive

Results for O=C(CSc1ccc2ccccc2n1)NCCC1=CCCCC1 ?
RAM network inh: 8.6; EP2 mod: inactive; Rev-erbA mod: inactive; PG9 binder: inactive; SKN-1 inh: inactive; EP2 antag: inactive

What do the screens show for `O=C(NCC1CC1(Cl)Cl)Nc1ccc(Cl)c(Cl)c1` (configuration not stated)?
Rev-erbA mod: inactive; PG9 binder: inactive; SKN-1 inh: 56

How did CC(C)c1ccc(C(=O)Nc2ccc(CN3CCOCC3)cc2)cc1 do in these assays?
Rev-erbA mod: inactive; PG9 binder: inactive; SKN-1 inh: 70

What do the screens show for `CCOc1cc(NC(=O)c2ccccn2)c(OCC)cc1NC(=O)c1cccc(C)c1`?
RAM network inh: 9.6; EP2 mod: inactive; Rev-erbA mod: inactive; PG9 binder: inactive; SKN-1 inh: inactive; EP2 antag: inactive

What do the screens show for `Clc1ccc(-c2nc3cc(CN4CCCCC4)ccc3o2)cc1`?
Rev-erbA mod: inactive; PG9 binder: inactive; SKN-1 inh: 77

How did CCCn1c(SCC(=O)Nc2cccc(Cl)c2)nc2c1c(=O)n(C)c(=O)n2C do in these assays?
EP2 mod: inactive; EP2 antag: inactive

What do the screens show for `CCc1ccc2nc(SCC(=O)N3c4ccccc4CC3C)c(C#N)cc2c1` (configuration not stated)?
EP2 mod: 64; EP2 antag: inactive

What do the screens show for `Cc1nc(NC(=O)c2cccs2)ccc1Br`?
RAM network inh: inactive; EP2 mod: inactive; Rev-erbA mod: inactive; PG9 binder: inactive; SKN-1 inh: 36; EP2 antag: inactive

What do the screens show for `COc1ccccc1C(=O)Nc1cccc(SC)c1`?
RAM network inh: inactive; EP2 mod: inactive; Rev-erbA mod: inactive; PG9 binder: inactive; SKN-1 inh: inactive; EP2 antag: inactive
